This is a sample that favours compounds with a hit; in the whole collection about 0.49% have one here.
LDHA inh: blocks human lactate dehydrogenase A; P00338; purified LDHA, NADH/diaphorase-resazurin fluorescence; hits give low values; activity change, % (values are at about 110 or 230 µM); actives 0.15% (n = 480,000); AID 1347041; in the data active means activity change below about -30%; inconclusive means mostly about -25% to -30%;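 further: plate controls were DMSO wells for no effect and wells without enzyme for full effect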
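Remaining NADH was detected by diaphorase (0.133 mg/mL) converting 37 µM resazurin to fluorescent resorufin, read at 0 and 20 minutes. The preceding 5-minute room-temperature reaction used 2 nM LDHA, 0.2 mM sodium pyruvate and 0.06 mM NADH at pH 7.4.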
Apoferritin bind: candidate novel general anesthetic via apoferritin binding | P02791 | apoferritin/1-aminoanthracene competitive binding, fluorescence | Potency, µM (series often up to 77.5 µM), inactives show at the top dose activity change, negative = displacement, usual class: inhibitors | actives 0.074% (n = 350,000) | AID 485281; further: potency means the concentration at half of the fitted maximal effect; on the % scale 0 is the no-effect control and ±100 the full control effect; nearly all actives have a fitted effect of over 20% in size
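Read-out: endpoint 1-AMA fluorescence, excitation 380 nm and emission 535 nm, after compounds sit 10 min at room temperature with 10 uM horse-spleen apoferritin in 50% saturated 1-AMA/PBS. Values come from four-parameter Hill fits.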
Vif-APOBEC3G blk: Vif-A3G binding inhibition; Q9HC16; HeLa A3G-eYFP + Vif (tagged APOBEC3G with the HIV-1 protein that degrades it), YFP fluorescence, overnight; Potency, µM (series often up to 46.1 µM), without a hit: at the top dose activity, negative = active, hits mostly inhibitors; actives 0.076% (n = 410,000); AID 602310; further: potency means the concentration at half of the fitted maximal effect; on the % scale 0 is the no-effect control and ±100 the full control effect; nearly all actives have a fitted effect of over 60% in size
Target sequence (Q9HC16 whole entry, looked up): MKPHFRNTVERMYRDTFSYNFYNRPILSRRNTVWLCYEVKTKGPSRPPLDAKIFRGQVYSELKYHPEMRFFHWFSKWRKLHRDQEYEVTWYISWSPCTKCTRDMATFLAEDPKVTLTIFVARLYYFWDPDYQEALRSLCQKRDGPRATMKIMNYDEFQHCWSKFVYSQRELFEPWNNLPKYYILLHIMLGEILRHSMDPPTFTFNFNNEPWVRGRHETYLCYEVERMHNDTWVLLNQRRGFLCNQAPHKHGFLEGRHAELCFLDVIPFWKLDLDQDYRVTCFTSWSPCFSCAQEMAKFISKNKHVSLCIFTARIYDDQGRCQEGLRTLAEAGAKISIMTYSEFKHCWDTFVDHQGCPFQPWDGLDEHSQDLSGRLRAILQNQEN
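Read-out is eYFP fluorescence (Ex 488/Em 500-530) from Vif-expressing HeLa A3G-eYFP cells; more signal means A3G escaped Vif-mediated degradation. Cells plated overnight, compound pinned in, incubated overnight at 37 deg C.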
Epigenetic derep: epigenetic control regulation, reporter derepression | murine LDR cells, GFP reporter derepression, 30 h | Potency, µM (series often up to 53.9 µM), without a hit: at the top dose GFP activation, hits mostly activators | actives 0.2% (n = 280,000) | AID 1865; further: potency means the concentration at half of the fitted maximal effect; % of control where 0% means no effect; nearly all actives have a fitted effect of over 60% in size
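Readout is the number of GFP-expressing murine LDR cells, counted by cytometry following washing. Cells were treated with compound for 30 h at 37 C; the stably integrated CMV-GFP locus is normally silent.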
Vif-APOBEC3F blk: Vif-A3F binding inhibition; AID 602313; Potency, µM (top dose mostly 46.1 µM), for inactives: at the highest dose activity, negative = active; HeLa A3F-eYFP + Vif (tagged APOBEC3F with the HIV-1 protein that degrades it), YFP fluorescence increase; actives 0.2% (n = 390,000); further: potency means the concentration at half of the fitted maximal effect; % of control where 0% means no effect; nearly all actives have a fitted effect of over 65% in size
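Fluorescence increase (Ex 488/Em 500-530) after overnight compound treatment at 37 deg C flags inhibition of Vif-driven A3F-eYFP loss in stable HeLa A3F-eYFP/Vif cells seeded overnight beforehand.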
* = called active by the depositor; ! = not active in a repeat. Unless noted, the call rests on the fitted dose curve; in most records, active means well fitted curve in the direction sought with a large enough effect; inconclusive means small, poorly fitted or top-dose-only effect, or another doubt; inactive means no such curve, though single readings can be large; an effect the other way counts as inactive or inconclusive.

For COCCOC(=O)c1c(-c2ccccc2)c(-c2ccccc2)nn(C)c1=O the results were LDHA inh -2.6, Apoferritin bind -5.5%, Vif-APOBEC3G blk 0.5%, Epigenetic derep 2.7% and Vif-APOBEC3F blk 1.4%.
`Clc1ccc(-c2nc3c4cnn(-c5ccccc5Br)c4ncn3n2)c(Cl)c1` gave LDHA inh -6.0, Apoferritin bind 2.2% and Epigenetic derep -0.8%.
For CCOC(=O)c1ccc(NC(=O)CC2C(=O)N(c3ccccc3)C(=O)N2CCCOC)cc1 (configuration not stated) the results were LDHA inh -0.7, Apoferritin bind -8.1%, Vif-APOBEC3G blk -3.4%, Epigenetic derep 5.7% and Vif-APOBEC3F blk 1.8%.
Cc1ccc(-c2n[nH]c(=O)c3ccccc23)cc1S(N)(=O)=O was read as LDHA inh -30.2*!, Apoferritin bind 2.3%, Vif-APOBEC3G blk -0.8% and Vif-APOBEC3F blk -1.9%.
Screening O=C(CC1CC2CCC1C2)Nc1nc(-c2ccccn2)cs1 (configuration not stated) returned LDHA inh 2.3, Apoferritin bind -18.9%, Vif-APOBEC3G blk 1.1%, Epigenetic derep 3.9% and Vif-APOBEC3F blk 12.6µM*.
`CC(c1ccon1)N(C)C(=O)c1cccc(OC2CCN(S(C)(=O)=O)CC2)c1` (configuration not stated) gave LDHA inh -5.1, Vif-APOBEC3G blk -1.5% and Vif-APOBEC3F blk 2.3%.
For CCC(=O)N/N=C/c1ccc(-c2ccc([N+](=O)[O-])cc2)o1 the results were LDHA inh -9.6, Apoferritin bind -2.5%, Vif-APOBEC3G blk -0.6%, Epigenetic derep 0.1% and Vif-APOBEC3F blk -0.5%.
Screening Nc1nc(SCc2ccccc2)ns1 returned LDHA inh -6.0, Apoferritin bind inconclusive, Vif-APOBEC3G blk -5.2%, Epigenetic derep -2.1% and Vif-APOBEC3F blk 11.5%.
For O=C(CC1C(=O)NCCN1Cc1ccc(F)cc1)NC1CCCCCCC1 (configuration not stated) the results were LDHA inh 1.4, Apoferritin bind 15.8µM*, Vif-APOBEC3G blk 4.9% and Vif-APOBEC3F blk -18.0%.
`Cc1ccccc1CN(C)CCc1ccccn1` gave LDHA inh -32.1*, Apoferritin bind -4.2%, Vif-APOBEC3G blk -0.1%, Epigenetic derep -3.7% and Vif-APOBEC3F blk 1.3%.
`O=C(O)c1ccc(N/N=C/c2ccc(-c3cccc(Cl)c3)o2)cc1` gave LDHA inh -7.3, Apoferritin bind 8.3%, Vif-APOBEC3G blk -25.2%, Epigenetic derep 8.1% and Vif-APOBEC3F blk 3.0%.
For CCOC(=O)C1=C(C)NC(=O)NC1c1cc(Br)c(O)c(OC)c1 (configuration not stated) the results were LDHA inh 1.3, Apoferritin bind 6.1%, Vif-APOBEC3G blk 0.6%, Epigenetic derep 0.0% and Vif-APOBEC3F blk -1.3%.
CCC(C)NC(=O)CSc1nc2cc3c(cc2c(=O)n1Cc1ccc(C(=O)NCCc2ccc(OC)c(OC)c2)cc1)OCO3 (configuration not stated) was read as LDHA inh 3.3, Apoferritin bind -3.4%, Vif-APOBEC3G blk -3.6% and Epigenetic derep 11.2µM*.
For O=C(Nc1ccccc1)N1CCN(c2ccccc2Cl)CC1 the results were LDHA inh -4.1.
CCCOC(=O)C1[C@H]2C(=O)N(CC3CCCO3)C[C@]23C=C[C@H]1O3 (some centres not stated) was read as LDHA inh -2.2, Apoferritin bind -7.9%, Vif-APOBEC3G blk -1.3%, Epigenetic derep -0.7% and Vif-APOBEC3F blk -5.1%.
O=c1c[n+]([O-])c2ccccc2n1OCc1ccccn1 was read as LDHA inh 2.4, Apoferritin bind -9.4%, Vif-APOBEC3G blk inconclusive, Epigenetic derep inconclusive and Vif-APOBEC3F blk -11.5%.
c1ccc(-c2n[nH]c(-c3ccccn3)n2)cc1 was read as LDHA inh 6.0, Apoferritin bind -15.6%, Vif-APOBEC3G blk -7.0%, Epigenetic derep 22.4µM* and Vif-APOBEC3F blk 6.8%.
Screening O=C(Cn1c(SCC(=O)Nc2ccc(F)cc2)nc2ccccc21)NCc1ccccc1Cl returned LDHA inh -32.4*, Apoferritin bind 29.4%, Vif-APOBEC3G blk -3.2%, Epigenetic derep -4.1% and Vif-APOBEC3F blk -4.4%.
For CC(C)NCCCOc1ccc(C(C)(C)c2ccccc2)cc1 the results were LDHA inh -31.7*, Apoferritin bind inconclusive, Vif-APOBEC3G blk 2.7%, Epigenetic derep 0.8% and Vif-APOBEC3F blk -5.1%.
`O=C(Nc1ccc(Oc2ccc(NC(=O)Nc3ccccc3Cl)cc2)cc1)Nc1ccccc1Cl` gave LDHA inh -3.5, Apoferritin bind -4.9%, Vif-APOBEC3G blk -2.3%, Epigenetic derep 1.1% and Vif-APOBEC3F blk 11.2µM*.
